# Screening results as filed in PubChem.
# An excerpt weighted towards active compounds, which were near 5.2% of everything screened.
# TrxR1 substrate – is turned over as a substrate by rat TrxR1 | purified TrxR1 substrate turnover, NADPH consumption readout | Potency, µM (highest dose often 114 µM), without a hit: top-dose activity change, negative = substrate turnover | 0.01% of 390,000 active; note: nearly all actives have a fitted effect of over 50% in size
#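 Rat TrxR1, dispensed at 90 nM, was prereduced with 400 uM NADPH (final) for 5 min at ~22 deg C, then incubated with compound 15 min before 400 uM selenite. A first-read NADPH fluorescence drop versus no-compound background flagged substrates.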
# PLK1 PBD block – inhibitors of human PLK1 polo-box domain binding; P53350; Potency, µM, without a hit: max response, negative = inhibition, actives largely listed as inhibitors; 2.8% of 360,000 active; Plk1 PBD binding of FITC phosphopeptide, fluorescence polarization; note: series mostly up to about 57 µM; nearly all actives have a fitted effect of over 65% in size
# Target sequence (P53350 whole entry, looked up, the tested form may be a part): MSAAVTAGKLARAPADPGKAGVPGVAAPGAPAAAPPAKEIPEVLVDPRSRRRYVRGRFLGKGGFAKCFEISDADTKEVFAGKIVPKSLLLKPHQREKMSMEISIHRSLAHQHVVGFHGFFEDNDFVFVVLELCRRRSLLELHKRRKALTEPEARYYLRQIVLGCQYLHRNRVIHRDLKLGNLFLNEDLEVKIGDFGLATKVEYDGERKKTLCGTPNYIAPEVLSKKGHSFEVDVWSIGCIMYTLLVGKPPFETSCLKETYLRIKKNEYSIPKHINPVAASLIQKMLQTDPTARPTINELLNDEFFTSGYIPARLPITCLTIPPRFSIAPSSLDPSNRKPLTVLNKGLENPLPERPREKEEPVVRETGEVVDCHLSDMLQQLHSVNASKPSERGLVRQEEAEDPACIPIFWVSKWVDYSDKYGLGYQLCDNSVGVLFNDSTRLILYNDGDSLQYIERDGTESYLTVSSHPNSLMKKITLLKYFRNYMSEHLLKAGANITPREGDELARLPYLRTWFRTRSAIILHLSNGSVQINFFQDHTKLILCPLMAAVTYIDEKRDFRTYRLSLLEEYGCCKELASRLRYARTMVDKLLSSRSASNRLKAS
# IDH1 R132H inh – inhibitors of human mutant IDH1 R132H; AID 602179; Potency, µM (doses to about 76.6 µM), for the others: at the top dose activity change, negative = inhibition, hits mostly inhibitors; IDH1-R132H enzyme, NADPH consumption, diaphorase/resazurin fluorescence; 0.093% of 390,000 active; O75874; note: nearly all actives have a fitted effect of over 65% in size
#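 IDH1-R132H (0.5 ug/mL dispensed) in pH 7.5 Tris buffer was preincubated 30 min with compound, then given a substrate mix of 0.016 mM NADPH and 2 mM alpha-KG for 80 min at room temperature; remaining NADPH was read by diaphorase/resazurin fluorescence.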
# Sfp PPTase inh – blocks B. subtilis Sfp PPTase activity. Q9F4F7. Biochemical Sfp PPTase activity, qHTS. Potency, µM, without a hit: largest response in the series, negative = inhibition, hits mostly inhibitors. 3.5% of 310,000 active. AID 1490;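 note: the enzyme is Sfp with the accession as filed and its product quenches rhodamine fluorescence; 0% = enzyme reaction without inhibitor and -100% = no enzyme wells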
#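 Step 1, compound plus 15 nM Sfp-PPTase, 15 min, room temperature. Step 2, add rhodamine-CoA (5 uM) and BHQ-2-YbbR (12.5 uM). Step 3, read 525/598 nm fluorescence at 0 and 30 min.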
# VDR inhibitor – vitamin D3 receptor (human) inhibition; P11473; VDR-SRC2-3 peptide fluorescence polarization, 2 h; Potency, µM, for inactives: max response, negative = inhibition, actives largely listed as inhibitors; 0.93% of 400,000 active; AID 504847
#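 VDR–SRC2-3 interaction, FP format. Cmpds 23 nl via pintool, brief spin, 2 h ambient incubation.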
# rTrxR1 inhibitor – inhibitors of rat thioredoxin reductase 1; O89049; recombinant rTrxR1, NADPH fluorescence consumption, selenite substrate; Potency, µM (titrated, usually from 114 µM), inactives show at the top dose activity change, negative = inhibition, most hits filed as inhibitors; 1% of 390,000 active; AID 588453; note: nearly all actives have a fitted effect of over 65% in size
#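 Rat TrxR1 (90 nM in the dispensed reagent) was pre-reduced with 400 uM NADPH for 5 min at room temperature, then incubated with compound for 15 min. After 400 uM selenite was added, NADPH fluorescence (Ex 340/Em 450 nm) was followed for 8 min.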
# The depositor's hits bear a star; u = inconclusive; x = no result shown; [ ] = another dose, or the depositor's remark. Calls come from the whole dose curve; as a rule, active = well fitted curve in the direction sought with a large enough effect; inconclusive = small, poorly fitted or top-dose-only effect, or another doubt; inactive = no such curve, though single readings can be large; an effect the other way counts as inactive or inconclusive. Unless noted, % is set by controls: 0 for no effect and ±100 for the full control effect; potency is the fitted concentration of half-maximal effect.
SMILES,TrxR1 substrate,PLK1 PBD block,IDH1 R132H inh,Sfp PPTase inh,VDR inhibitor,rTrxR1 inhibitor
CC1(C)CC2CN(C(=O)Cc3ccccc3)C(C)(C2)C1 (stereo not drawn),9%,21µM*,5%,-29%,-10%,40%
Cc1nnsc1C(=O)Oc1ccc(Cl)cc1,1%,x,33%,x,-3%,3%
Cc1cccc(N(Cc2cc3ccc(C)cc3[nH]c2=O)C(=O)c2ccco2)c1,3%,u,-9%,22µM*,u,35µM*
O=C(NCCCO)Nc1ccc2nc(-c3ccco3)c(-c3ccco3)nc2c1,x,x,x,14µM*,x,x
O=C(Cn1ccn(-c2ccc(F)c(F)c2)c(=O)c1=O)c1ccc(F)cc1,-13%,x,5%,x,1%,-3%
COc1cccc(C2=Nn3c(nnc3-c3cccc(OC)c3OC)SC2)c1,x,x,x,-5%,x,x
CC1CN(C2=NC(=O)/C(=C3/C(=O)N(Cc4ccc(F)cc4)c4ccccc43)S2)CC(C)O1 (stereo not drawn),-1%,u,2%,40µM*,u,21%
O=C(NCC1CC1)c1ccccc1Cl,4%,-4%,-7%,5%,13%,15%
CCn1c(C)nc2cc(C(=O)N/N=C/c3cccc(O)c3O)ccc21,-1%[57.1 µM],0%,9%,6%,12%,0%[57.1 µM]
Cc1ccc(C(=O)NNC(=S)NC(=O)COc2ccccc2)cc1,6%,27µM*,4%,56µM*,-7%,40µM*
O=C(O)c1cccc(N2C(=O)c3cc([N+](=O)[O-])cc4cc([N+](=O)[O-])cc(c34)C2=O)c1,-17%,8.4µM*,0%,-28%,56µM*,11µM*
CCN(CC)CCNC(=O)c1nn(C)c2c1CS(=O)(=O)c1ccccc1-2,2%,x,41%,x,-11%,20%
CC(O)CSc1nc2c(c(=O)[nH]c(=O)n2C)n1CC(O)COc1ccccc1 (stereo not drawn),-5%,27µM*,-5%,-41%,u,18%
Cc1ccc(C(=O)Oc2oc(-c3ccco3)nc2C=Nc2ccccc2)cc1,x,x,x,45µM*,x,x
CC(=O)Nc1nc(-c2ccc3c(c2)CCN3S(C)(=O)=O)cs1,3%[57.1 µM],-17%,13%,56µM*,-1%,13%[57.1 µM]
Cc1ccc(/C=N/Nc2cn[nH]c(=O)n2)o1,-14%,-9%,-10%,50µM*,7%,-8%
NS(=O)(=O)c1cccc(NC(=O)CCSc2ccc(Cl)cc2)c1,13%,12µM*,-7%,6%,u,u
Cc1cc(C)n2nc(-c3cccc(Br)c3)cc2n1,11%,-7%,13%,2%,10%,22%
CCOc1cc(/C=C2\NC(=O)NC2=O)cc([N+](=O)[O-])c1O,-11%,-27%,-4%,2%,20%,50µM*
Fc1ccc(-n2c(=S)[nH]c3cccnc32)cc1,-14%,12µM*,3%,28µM*,-15%,-19%[57.1 µM]
CN(C)c1ccnc(C(=O)O)c1,9%[57.1 µM],0%,9%,56µM*,12%,8%[57.1 µM]
CCCCC(=O)N(c1ccc(C(=O)O)cc1)c1nc(-c2ccc(Cl)cc2)c(CC)s1,3%,27µM*,-2%,2%,-18%,10%
CCOC(=O)C(C)Sc1nc(-c2ccccc2Cl)cc(-c2ccccc2)c1C#N (stereo not drawn),9%,x,-5%,x,-14%,10%
CCS(=O)(=O)N1CCc2cc(C(=O)Nc3cc([N+](=O)[O-])ccc3C)ccc21,-1%,x,-4%,x,0%,-4%
NCC(=O)c1c[nH]c2ccccc12,-6%,x,x,x,x,-11%
O=C(CCOc1ccccc1)NO,3%,x,x,x,x,14%
